The results in this text go back to PubChem BioAssay (EPA / NIEHS).

Activity calls are given as the source filed them. The calls were made as follows: active = hit-call score of the fitted dose curve at least 0.9, where 1 is the maximum; inactive = score below 0.9.

The test in a line: ATG_TGFb_CIS: Attagene CIS-FACTORIAL HepG2 Assay for human Transforming Growth Factor (TGF) (AID 2282967). As to conditions: HepG2 Attagene CIS TGFb reporter, mRNA transcription; actives raise or lower the signal. Here is the method:
ATG_CIS is a cell-based, multiplexed-readout assay that uses HepG2, a human liver cell line, with measurements taken at 24 hours after chemical dosing in a 24-well plate.ATG_TGFb_CIS is one of 52 assay component(s) measured or calculated from the ATG_CIS assay. It is designed to make measurements of mRNA induction, a form of inducible reporter, as detected with fluorescence intensity signals by Reverse transcription polymerase chain reaction (RT-PCR) and Capillary electrophoresis technology.Data from the assay component ATG_TGFb_CIS was analyzed into 1 assay endpoint. This assay endpoint, ATG_TGFb_CIS, was analyzed with bidirectional fitting relative to DMSO as the negative control and baseline of activity. Using a type of inducible reporter, measures of mRNA for gain or loss-of-signal activity can be used to understand the reporter gene at the transcription factor-level as they relate to the gene TGFB1. Furthermore, this assay endpoint can be referred to as a primary readout, because this assay has produced multiple assay endpoints where this one serves a reporter gene function. To generalize the intended target to other relatable targets, this assay endpoint is annotated to the growth factor intended target family, where the subfamily is transforming growth factor beta.
Human liver HepG2 cells are transiently transfected with multiple reporter transcription units (MRTUs) in 6-well plates using FuGene 6 reagent (Roche; 3 ml FuGene/1 mg DNA). The MRTU constructs are regulated by a cis-regulating element (promoter). […] A major difference between the CIS and TRANS system is that in CIS activities of endogenous TFs are measured, whereas the TRANS assay evaluates changes in activities of exogenous, chimeric NR-Gal4 proteins. […] At the end of 24 hour incubation, total RNA was isolated using TriZol reagent (Invitrogen). The isolated RNA is then reverse-transcribed using oligo(dT) primer and Mo-MLV reverse transcriptase (Invitrogen) with DNAse I (Ambion) treatment for 30 min. The one-tenth of the produced cDNA was amplified by PCR using Taq DNA polymerase (Invitrogen) and two reporter sequence-specific primers. The PCR products were fluorescently labeled by primer extension with 6-arboxyfluorescein (6-FAM) 5'-labeled reporter sequence-specific primer (2 min at 95 C, 20 s at 68 C and 10 min at 72 C) and these products were digested with 5U of HpaI (New England Biolabs) for 2h at 37 C. The fragments were purified using Qiaquick PCR columns (Qiagen), analyzed on an ABI 3130xL genetic analyzer (Applied Biosystems) with peak positions identified by using a set of X-rhodamine (ROX)-labeled MapMarker1000 molecular weight standards (BioVentures). The raw capillary electrophoresis data was processed using Attagraph software (Attagene).
For the molecule `CC1(C)C(=O)NC(=O)NC1=O`, the outcome was inactive. For `CCN(CC)C(=S)S`, the result was inactive. As for `CCOC(=O)N(C)N=O`, the result was inactive. For `O=CNC(N1CCN(C(NC=O)C(Cl)(Cl)Cl)CC1)C(Cl)(Cl)Cl` (stereo not given), the call was inactive. On to `c1ccc(P(c2ccccc2)c2ccccc2)cc1`, for which the molecule was classed as inactive. As to `CCC(C)c1cc(C(C)(C)C)cc(-n2nc3ccccc3n2)c1O` (stereo not given), the result was inactive. In the case of `CC(C)C(=O)Cl`, the molecule was classed as inactive.

Regarding `COc1ccc(CO)cc1`, the molecule was classed as inactive. For `COc1cc(OC)nc(Oc2cccc(Oc3nc(OC)cc(OC)n3)c2C(=O)O)n1`, the outcome was inactive. For `CCCCCCC1CCOC1=O` (stereo not given), the molecule was called inactive. Take `[CH3][Sn]([CH3])([Cl])[Cl]`: the call was inactive. In the case of `O=P1(NCCCl)OCCCN1CCCl` (stereo not given), the call was inactive.

Regarding `Nc1c(Cl)c(Cl)c(Cl)c(Cl)c1Cl`, the molecule was classed as inactive.

`Cc1ccccc1CCl`: the result was inactive. The same measure, in the same setting: as for `S=c1[nH]c2ccccc2[nH]1`, the entry is “inactive”. As for `CC(C)c1ccc(O)cc1`, the call was inactive. Regarding `C=CCc1ccc(OC(=O)Cc2ccccc2)c(OC)c1`, the result was inactive. `O=C(O)C(Br)Br`: the call was inactive. Regarding `C=C(Cl)Cl`, the molecule was classed as inactive. In the case of `C=Cc1cccc(CCl)c1`, the molecule was classed as inactive. Turning to `CCOC(=O)NC(=S)Nc1ccccc1NC(=S)NC(=O)OCC`, the result was inactive. `C[C@]12CC[C@H](O)C[C@H]1CC[C@@H]1[C@@H]2C[C@@H](O)[C@]2(C)[C@@H](C3=CC(=O)OC3)CC[C@]12O`: the result was inactive. For `CC=Cc1ccc2c(c1)OCO2`, the AC50 was 0.0749 µM (active). Regarding `CCCCCc1cc(O)cc(O)c1`, the call was inactive. In the case of `CNC(=O)Oc1cc(C)c(SC)c(C)c1`, the molecule was classed as inactive.

Regarding `Cc1ncc(C[n+]2csc(CCO)c2C)c(N)n1`, the molecule was classed as inactive. For the molecule `CCOC(=O)COc1ccc(Cl)cc1Cl`, the call was inactive. Take `[N-]=[N+]=CC(=O)OC[C@H](N)C(=O)O`: the result was inactive. Same read-out and setting: as for `O=[N+]([O-])c1cc([N+](=O)[O-])c2ccccc2c1`, the entry is “inactive”. For `CCc1cccc(C)c1N(C(=O)CCl)[C@@H](C)COC`, the molecule was called inactive. Same read-out and setting: then `N#CCCCCC#N`, with “inactive”.

As for `CC(C)CCCCCCCOC(=O)c1ccccc1C(=O)OCCCCCCCC(C)C`, the molecule was called inactive.

In the case of `Cc1ccc(N(SC(F)(Cl)Cl)S(=O)(=O)N(C)C)cc1`, the call was inactive.

Take `O=C1C(Cl)=C(Cl)C(=O)C(Cl)=C1Cl`: the AC50 is 26.6 µM (active).

For the molecule `O=C(O)c1cc[c]([Hg][Cl])cc1`, the molecule was classed as inactive.

As for `C=CCN(CC=C)C(=O)C(Cl)Cl`, the molecule was called inactive. For `CC(C)(O)C#N`, the result was inactive. Still for that read-out and setting: as for `CCC(Br)(CC)C(=O)NC(N)=O`, the entry is “inactive”; as for `N#Cc1cccc(C#N)c1`, “inactive”.

In the case of `ClCCCCCCCl`, the call was inactive.

Broadly, the AC50 is the concentration giving half of the maximal activity seen.
